According to PubChem BioAssay:
Active and inactive are the calls of the source. The rule behind the calls is not given here.

target: Protein kinase 7 (PK7), Plasmodium falciparum 3D7 (PF3D7_0213400) (UniProt Q7YTF7); test: inhibition of Plasmodium PK7 catalytic activity – biochemical, TCAMS antimalarial set, Kinase-Glo luminescence (AID 1159587); conditions: recombinant PfPK7, Kinase-Glo ATP depletion luminescence
Sequence (Q7YTF7 1-343): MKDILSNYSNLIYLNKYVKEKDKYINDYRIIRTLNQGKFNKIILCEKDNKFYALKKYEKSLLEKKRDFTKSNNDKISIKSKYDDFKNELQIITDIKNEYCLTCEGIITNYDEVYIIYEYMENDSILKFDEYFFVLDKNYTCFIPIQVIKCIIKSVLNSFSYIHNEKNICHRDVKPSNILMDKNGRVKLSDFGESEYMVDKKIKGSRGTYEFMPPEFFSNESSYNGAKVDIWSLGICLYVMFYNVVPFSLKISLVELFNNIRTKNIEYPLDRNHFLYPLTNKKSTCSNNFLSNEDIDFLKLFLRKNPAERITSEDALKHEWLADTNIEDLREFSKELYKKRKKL

outcome, inactive:
OCCc1ccc(Nc2nccc(-c3nnc4ccccn34)n2)cc1
COc1ccc(Cn2ccc3c4c(N)nc(N)nc4ccc32)cc1
O=C(NCCSCc1c(F)cccc1Cl)c1cnc2c(c1)nc(-c1cnc(-c3ccccc3)[nH]1)n2CCc1cnc[nH]1
O=C(CSc1nccn1C1CCCC1)Nc1cc(C(F)(F)F)ccc1Cl
OC(CNCc1ccccc1OCc1ccccc1)c1cccc(Br)c1 (stereo not given)
NC1CCN(Cc2cccc(-c3ccc(-c4nc5ccccc5[nH]4)s3)c2)C1 (stereo not given)
CN1CCN(c2ccc(-c3cc(-c4ccncc4)c(-c4ccc(Cl)c(O)c4)o3)cc2)CC1
CC(C)C1=C[C@H]2C[C@]3(C4OCCO4)[C@@H]4CC[C@@H](C)[C@H]4C[C@@]2(C(=O)OCC2COCO2)[C@]13C(=O)OC(c1ccccc1)c1ccccc1 (stereo not given in full)
Cc1ccc(CNC(=O)[C@H](CCCN)Nc2nc(Nc3ccccc3)ncc2C)cc1
CCn1c(Sc2ccc([N+](=O)[O-])c(C#N)c2)nnc1-c1ccc(Cl)cc1
Cc1cccc(NC(=O)Nc2cccc(-c3ccc(-c4nc5ccc(C(F)(F)F)cc5[nH]4)cc3)c2)c1
CN1CCCC(CN2CCN(Cc3cccc(-c4ccc(-c5nc6ccc(F)cc6[nH]5)cc4)c3)CC2)C1 (stereo not given)
CN1CCC(N2CCN(CCOc3cc(NC(=O)/C=C/c4ccccc4Cl)ccc3Br)CC2)CC1
Cc1nc(N)nc(N)c1OCc1cccc2ccccc12
CN(C1CCC(NC(=O)/C=C/c2ccccc2)CC1)C1CC2(CCN(C(=O)OC(C)(C)C)CC2)c2ccccc21 (stereo not given)
